Measurements from the supplement of paper PMC3334620.
Whole data set: some 33,000 sequences, median “E-score (-0.5 to 0.5)” near -0.053, cut for the highest 2% near 0.37. The full list was thinned out, with the highest values kept by preference.

These sequences were tested against Hap1 (UniProt P0CE41) (assay: PBM E-score (8-mer binding enrichment) (E-score (-0.5 to 0.5)); higher = stronger / more preferred TF binding). Conditions: protein concentration: 200 nM; construct: GST-DNA-binding domain.
UniProt P0CE41, sequence (P0CE41 whole entry, the tested form may be a part): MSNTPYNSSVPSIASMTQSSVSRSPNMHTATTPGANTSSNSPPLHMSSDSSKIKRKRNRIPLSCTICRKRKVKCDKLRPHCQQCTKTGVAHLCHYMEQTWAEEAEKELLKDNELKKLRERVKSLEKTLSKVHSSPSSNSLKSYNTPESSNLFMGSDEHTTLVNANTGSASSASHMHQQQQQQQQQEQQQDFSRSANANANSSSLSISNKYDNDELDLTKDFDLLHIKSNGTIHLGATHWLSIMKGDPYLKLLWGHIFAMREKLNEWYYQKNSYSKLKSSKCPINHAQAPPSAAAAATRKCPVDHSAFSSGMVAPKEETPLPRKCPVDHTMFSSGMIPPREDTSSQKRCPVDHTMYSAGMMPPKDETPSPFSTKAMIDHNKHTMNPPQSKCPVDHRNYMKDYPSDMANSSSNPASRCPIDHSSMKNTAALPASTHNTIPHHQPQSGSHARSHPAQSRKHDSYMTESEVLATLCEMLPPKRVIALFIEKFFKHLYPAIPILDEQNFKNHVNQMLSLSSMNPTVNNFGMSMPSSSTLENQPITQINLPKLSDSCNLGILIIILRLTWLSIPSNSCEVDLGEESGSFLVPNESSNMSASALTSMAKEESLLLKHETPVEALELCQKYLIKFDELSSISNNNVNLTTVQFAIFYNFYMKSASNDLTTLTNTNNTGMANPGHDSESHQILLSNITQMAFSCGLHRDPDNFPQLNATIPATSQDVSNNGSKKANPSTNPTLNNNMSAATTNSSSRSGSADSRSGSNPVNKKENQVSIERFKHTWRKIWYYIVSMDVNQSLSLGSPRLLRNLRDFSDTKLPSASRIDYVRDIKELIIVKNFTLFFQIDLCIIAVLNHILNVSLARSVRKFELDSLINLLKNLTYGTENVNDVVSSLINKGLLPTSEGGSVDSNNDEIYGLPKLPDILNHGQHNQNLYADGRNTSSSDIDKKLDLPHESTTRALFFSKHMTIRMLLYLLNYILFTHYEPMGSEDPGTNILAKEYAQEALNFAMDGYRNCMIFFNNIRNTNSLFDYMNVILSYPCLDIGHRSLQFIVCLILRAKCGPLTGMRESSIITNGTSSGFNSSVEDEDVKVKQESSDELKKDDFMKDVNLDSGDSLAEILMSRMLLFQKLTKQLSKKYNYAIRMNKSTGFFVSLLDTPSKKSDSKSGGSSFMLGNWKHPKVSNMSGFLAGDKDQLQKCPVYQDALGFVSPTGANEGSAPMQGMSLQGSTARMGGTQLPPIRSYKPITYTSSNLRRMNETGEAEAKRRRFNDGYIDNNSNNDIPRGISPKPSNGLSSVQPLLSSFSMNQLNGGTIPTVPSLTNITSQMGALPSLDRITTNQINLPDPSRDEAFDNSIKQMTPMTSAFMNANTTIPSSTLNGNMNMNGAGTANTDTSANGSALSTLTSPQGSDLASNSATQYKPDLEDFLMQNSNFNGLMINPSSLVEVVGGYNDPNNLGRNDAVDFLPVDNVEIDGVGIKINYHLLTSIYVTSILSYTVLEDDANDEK
Method in brief: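 Full-length yeast transcription factors or their DNA-binding domains, GST-tagged and expressed with PURExpress, were applied at about 100-200 nM to universal all-10-mer Agilent arrays. These arrays had been made double-stranded by primer extension on fresh or once-stripped slides. Detection used fluorescent anti-GST, normalisation used masliner, and E-scores for ungapped eight-base words pooled with reverse complements came from the Universal PBM Analysis Suite.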
In the case of AATCCCGG, the “PBM E-score” value is reported as 0.397. For TAAGGTCA, the “PBM E-score” value was -0.193. CACAGTCA was tested, and the “PBM E-score” value was -0.284. CCGGGACG was tested, and the “PBM E-score” value was 0.199. CCGGGCGA was tested, and the “PBM E-score” value was 0.376. In the case of AGCACTAT, the “PBM E-score” value is reported as -0.257. With ACAGGAGA the “PBM E-score” value was -0.131. With CCCCCGGG the “PBM E-score” value was 0.324. In the case of GCGGAAAA, the “PBM E-score” value is reported as 0.286. For AGTCCCTC, the “PBM E-score” value was -0.175. With CCTCCGTA the “PBM E-score” value was 0.246. For AGTACGGG, the “PBM E-score” value was -0.028. For AACCGATG, the “PBM E-score” value was 0.193. With ATGTACGA the “PBM E-score” value was 0.105. For AGATGAAC, the “PBM E-score” value was -0.115. GTCGAATA was tested, and the “PBM E-score” value was -0.0336. With AACTCCCA the “PBM E-score” value was -0.00143. In the case of GCGTTGCA, the “PBM E-score” value is reported as 0.0308. In the case of CAAGCCGA, the “PBM E-score” value is reported as 0.24. With CCGCTCAA the “PBM E-score” value was 0.0207. For GCACTCGC, the “PBM E-score” value was -0.0299. AACCGGCT was tested, and the “PBM E-score” value was 0.252. With GGGCCGGA the “PBM E-score” value was 0.355. With ACCCGATC the “PBM E-score” value was 0.244. With TGTCCGAA the “PBM E-score” value was 0.412. For ACACTAGA, the “PBM E-score” value was -0.095. In the case of CCCCTGTA, the “PBM E-score” value is reported as -0.154. In the case of CCGAGCGG, the “PBM E-score” value is reported as 0.395. AATGATCA was tested, and the “PBM E-score” value was -0.179. CGGAAGCC was tested, and the “PBM E-score” value was 0.199. CCGGACCA was tested, and the “PBM E-score” value was 0.372. ACGAGCGG was tested, and the “PBM E-score” value was 0.161. For ATTCGTAC, the “PBM E-score” value was 0.00708. In the case of AATATCGA, the “PBM E-score” value is reported as 0.0281. AATCCGAA was tested, and the “PBM E-score” value was 0.366. With AAATCCCT the “PBM E-score” value was -0.166. CTATATCC was tested, and the “PBM E-score” value was 0.202. With CCCCGGAA the “PBM E-score” value was 0.272. For GCTCGAGC, the “PBM E-score” value was 0.0114. For AAGAAGGA, the “PBM E-score” value was -0.21. In the case of CCGAAAAA, the “PBM E-score” value is reported as 0.398. For CGGCGTTC, the “PBM E-score” value was 0.235. With ACTCCGCT the “PBM E-score” value was 0.21. With CTGGTAGA the “PBM E-score” value was -0.2. AACACCTG was tested, and the “PBM E-score” value was -0.0827. For TATGGTCA, the “PBM E-score” value was -0.303. With ACAAGGCA the “PBM E-score” value was -0.133. GCGGCAAC was tested, and the “PBM E-score” value was 0.00981. CTATAGGC was tested, and the “PBM E-score” value was -0.0955. ACGTACAC was tested, and the “PBM E-score” value was -0.181. ACTCCTGG was tested, and the “PBM E-score” value was -0.171. In the case of AGGACGTA, the “PBM E-score” value is reported as 0.00968. AATTCGGC was tested, and the “PBM E-score” value was 0.131. ATCGGCCA was tested, and the “PBM E-score” value was 0.253. For CAGGAAGC, the “PBM E-score” value was -0.0892. In the case of ATACCCGA, the “PBM E-score” value is reported as 0.398. With ACGTCCGA the “PBM E-score” value was 0.386. In the case of GACCCCGC, the “PBM E-score” value is reported as 0.134. In the case of CAAATCCG, the “PBM E-score” value is reported as 0.344. With AGCGGGCG the “PBM E-score” value was 0.222. With CACGTCGA the “PBM E-score” value was -0.183. AGGACGAC was tested, and the “PBM E-score” value was -0.143. In the case of GGCGGAAA, the “PBM E-score” value is reported as 0.29. ATCCACGC was tested, and the “PBM E-score” value was -0.239. For ATCTCGGC, the “PBM E-score” value was 0.379. For GACCTCTC, the “PBM E-score” value was 0.0308. With CCTTGTCA the “PBM E-score” value was -0.311. CCGGAAAC was tested, and the “PBM E-score” value was 0.426. With CCCTCACG the “PBM E-score” value was -0.262. AAGAACTT was tested, and the “PBM E-score” value was -0.101. In the case of ACGGAAAT, the “PBM E-score” value is reported as 0.432. GCCGATGA was tested, and the “PBM E-score” value was 0.373. With AACGGAGA the “PBM E-score” value was 0.357. With ACACACCC the “PBM E-score” value was 0.117. AAGCCGGC was tested, and the “PBM E-score” value was 0.399. In the case of CGTCCGTA, the “PBM E-score” value is reported as 0.309. With AGTCCAAG the “PBM E-score” value was -0.404. In the case of AACTCAGG, the “PBM E-score” value is reported as -0.116. With ACGCACCT the “PBM E-score” value was -0.185. In the case of AAGGACAG, the “PBM E-score” value is reported as -0.182. ACTCGGCG was tested, and the “PBM E-score” value was 0.259. With TGTCGAAA the “PBM E-score” value was -0.229. For CACCAAGC, the “PBM E-score” value was -0.174. AAGTCGAG was tested, and the “PBM E-score” value was -0.359. In the case of CGCGAGCA, the “PBM E-score” value is reported as -0.126. In the case of ATCTACGG, the “PBM E-score” value is reported as 0.299. In the case of CCCCTCCC, the “PBM E-score” value is reported as -0.00587. In the case of GGCAAATA, the “PBM E-score” value is reported as 0.2. In the case of CTTCCGAA, the “PBM E-score” value is reported as 0.324. In the case of CCCGAAAA, the “PBM E-score” value is reported as 0.426. In the case of CGGACCCC, the “PBM E-score” value is reported as 0.233. For ACGAACAT, the “PBM E-score” value was 0.0579. For CAGTTGAG, the “PBM E-score” value was -0.225. In the case of AGGAAACA, the “PBM E-score” value is reported as -0.0825. For AATCCGAG, the “PBM E-score” value was 0.338. For GCGGACGA, the “PBM E-score” value was 0.366. In the case of TCACTTAA, the “PBM E-score” value is reported as -0.167. In the case of AGCAGCTG, the “PBM E-score” value is reported as -0.167. With AAATCCCA the “PBM E-score” value was -0.0185. ACCGTAAA was tested, and the “PBM E-score” value was 0.0865. For GTCCGACA, the “PBM E-score” value was 0.38. For AACGGGGG, the “PBM E-score” value was 0.158. AATATCGC was tested, and the “PBM E-score” value was 0.314. AGACCGAG was tested, and the “PBM E-score” value was 0.373. For TATCAGAA, the “PBM E-score” value was 0.0826. CGGGGCAA was tested, and the “PBM E-score” value was 0.198. With GCTCTTCC the “PBM E-score” value was 0.0685. ACCTCGGA was tested, and the “PBM E-score” value was 0.384. For ATCCGGTG, the “PBM E-score” value was 0.411. ATACTGAG was tested, and the “PBM E-score” value was -0.143. For GCCCCATA, the “PBM E-score” value was -0.00491. CATCGGTC was tested, and the “PBM E-score” value was 0.278. In the case of ACCGGACA, the “PBM E-score” value is reported as 0.411. For ATGACCGC, the “PBM E-score” value was 0.197. With CTGAGATC the “PBM E-score” value was -0.171. For CCGGAGAG, the “PBM E-score” value was 0.354. In the case of AACTCTGG, the “PBM E-score” value is reported as -0.202. With GTGTGTGA the “PBM E-score” value was -0.201. With AGTTTTTA the “PBM E-score” value was -0.141. With ACGGAAAG the “PBM E-score” value was 0.232. For CGTCCGAA, the “PBM E-score” value was 0.394. With CGCCGATA the “PBM E-score” value was 0.426. AAATCCAC was tested, and the “PBM E-score” value was 0.0573. In the case of AAAATCCG, the “PBM E-score” value is reported as 0.437. GACCGACC was tested, and the “PBM E-score” value was 0.266. With CCGGACAA the “PBM E-score” value was 0.414. In the case of GTCCGCAC, the “PBM E-score” value is reported as 0.237. CCCGACGG was tested, and the “PBM E-score” value was 0.331. ATTGGTTA was tested, and the “PBM E-score” value was -0.094. AACTCGCG was tested, and the “PBM E-score” value was 0.0253. GCCCGGAA was tested, and the “PBM E-score” value was 0.402. With ACGATACA the “PBM E-score” value was -0.216. With GCGGCCGA the “PBM E-score” value was 0.335. For ACCGGAGA, the “PBM E-score” value was 0.43. With ATTATCGG the “PBM E-score” value was 0.432. For GCGGAAAC, the “PBM E-score” value was 0.24. For CAACCTTC, the “PBM E-score” value was -0.0289. In the case of AATACCGC, the “PBM E-score” value is reported as 0.304. With TTACCGAA the “PBM E-score” value was 0.233. In the case of ACGAGATC, the “PBM E-score” value is reported as -0.15. In the case of CGCGTGGA, the “PBM E-score” value is reported as -0.079. AGGTGCTA was tested, and the “PBM E-score” value was -0.132. ATTTCGGC was tested, and the “PBM E-score” value was 0.326. For ACCCGGTC, the “PBM E-score” value was 0.222. In the case of CTCAGGAA, the “PBM E-score” value is reported as -0.108. With CAACCGGA the “PBM E-score” value was 0.316. ATGTCCCC was tested, and the “PBM E-score” value was 0.0493. In the case of ACGCCTCC, the “PBM E-score” value is reported as 0.00213. ACTGAGCG was tested, and the “PBM E-score” value was -0.284. With TATATTGA the “PBM E-score” value was 0.0255. AAATTCTA was tested, and the “PBM E-score” value was -0.166. For ACGCCTAC, the “PBM E-score” value was -0.0649. With AGGCTGTG the “PBM E-score” value was -0.019. In the case of GTCCACTA, the “PBM E-score” value is reported as -0.102. For AGCCGGAC, the “PBM E-score” value was 0.409. For ACGGATAA, the “PBM E-score” value was 0.282. CGGGGGTA was tested, and the “PBM E-score” value was 0.425. With ATGTCCGG the “PBM E-score” value was 0.468. With GTTTCTAA the “PBM E-score” value was 0.105. For CACTCGGC, the “PBM E-score” value was 0.374. In the case of CCAGCACG, the “PBM E-score” value is reported as -0.13. With TGCCGAAA the “PBM E-score” value was 0.303. In the case of AGTTTCTA, the “PBM E-score” value is reported as -0.167. AGTTAGGC was tested, and the “PBM E-score” value was -0.113. For CCTCTTTA, the “PBM E-score” value was -0.303. In the case of CCATCCGG, the “PBM E-score” value is reported as 0.254. In the case of ATCGGGCG, the “PBM E-score” value is reported as 0.36. In the case of CTTTCAGC, the “PBM E-score” value is reported as 0.0716. For CATAGCCA, the “PBM E-score” value was -0.139. With CCGGTCCA the “PBM E-score” value was 0.237. ACGACGGA was tested, and the “PBM E-score” value was 0.199. With AAGTGACA the “PBM E-score” value was -0.105. With AATCGGCT the “PBM E-score” value was 0.314. In the case of ACGTCCAA, the “PBM E-score” value is reported as -0.0855.
